Reference: the supplement of paper PMC12669032

Columns and labels:
Assay in all cases: growth AUC relative to DMSO control (median of replicates) (fraction); higher = more growth (less inhibition), active = hit call of the paper
Conditions in all cases: 20 µM; 24 h;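 active = AUC reduced over 20% with Padj below 0.05 in at least 2 of 3 replicates; inactive = otherwise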
[1] = test system: Akkermansia muciniphila
In short: (§1)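 Gut bacteria were grown singly in mGAM at 37 °C without oxygen, from OD600 0.05, alongside 20 µM compound in 1% DMSO, and OD600 was read each hour for 24 h. Area under the growth curve was normalised to the median of solvent-only wells per plate, or to row and column medians on the industrial chemical plate. The minimum OD was set to 0 beforehand, and the reported value is the median of three biological replicates grown on separate days.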

[2] = test system: Bacteroides caccae
In short: as §1

[3] = test system: Bacteroides clarus
In short: as §1

[4] = test system: Bacteroides dorei
In short: as §1

[5] = test system: Bacteroides stercoris
In short: as §1

[6] = test system: Bacteroides thetaiotaomicron
In short: as §1

[7] = test system: Bacteroides uniformis
In short: as §1

[8] = test system: Bifidobacterium longum subsp. longum
In short: as §1

[9] = test system: Clostridium difficile
In short: as §1

[10] = test system: Collinsella aerofaciens
In short: as §1

[11] = test system: Coprococcus comes
In short: as §1

[12] = test system: Escherichia coli ED1a
In short: as §1

[13] = test system: Escherichia coli IAI1
In short: as §1

[14] = test system: Eubacterium rectale
In short: as §1

[15] = test system: Fusobacterium nucleatum subsp. animalis
In short: as §1

[16] = test system: Lactobacillus gasseri
In short: as §1

[17] = test system: Lactobacillus paracasei
In short: as §1

[18] = test system: Odoribacter splanchnicus
In short: as §1

[19] = test system: Parabacteroides distasonis
In short: as §1

[20] = test system: Parabacteroides merdae
In short: as §1

Measured: growth AUC

CCOC(=O)c1ccccc1S(=O)(=O)NC(=O)Nc1nc(Cl)cc(OC)n1
inactive: [1] 1.1 | [2] 0.991 | [3] 1.03 | [4] 0.933 | [5] 0.97 | [6] 1.01 | [7] 0.962 | [8] 1.4 | [9] 1.03 | [10] 0.993 | [11] 0.988 | [12] 1.03 | [13] 1.02 | [14] 1.05 | [15] 1.07 | [16] 0.969 | [17] 1.05 | [18] 1.1 | [19] 1.07 | [20] 1.04

CN(C)C(=O)C(c1ccccc1)c1ccccc1
inactive: [1] 0.89 | [2] 1.03 | [3] 0.963 | [4] 1.05 | [5] 0.957 | [6] 0.992 | [7] 1.05 | [8] 0.947 | [9] 1.03 | [10] 1.01 | [11] 0.974 | [12] 0.98 | [13] 0.977 | [14] 1.11 | [15] 0.975 | [16] 1 | [17] 0.887 | [18] 0.957 | [19] 1 | [20] 1

[Cl][Sn]([c]1ccccc1)([c]1ccccc1)[c]1ccccc1
active: [2] 0.0272 | [3] 0.272 | [4] 0.0162 | [5] 0.0164 | [6] 0.00729 | [7] 0.0126 | [8] 0.303 | [10] 0.152 | [11] 0.0492 | [14] 0.0221 | [18] 0.0358 | [19] 0.048 | [20] 0.0101
inactive: [1] 0.915 | [9] 0.849 | [12] 0.981 | [13] 0.964 | [15] 0.897 | [16] 0.383 | [17] 0.83

O=[N+]([O-])c1cc(Cl)ccc1Cl
inactive: [1] 1.04 | [2] 0.998 | [3] 0.977 | [4] 0.986 | [5] 1.03 | [6] 0.989 | [7] 1.02 | [8] 1.01 | [9] 0.995 | [10] 0.964 | [11] 0.935 | [12] 0.983 | [13] 0.979 | [14] 1.04 | [15] 1.04 | [16] 0.872 | [17] 1.05 | [18] 1.04 | [19] 1.01 | [20] 0.987

COCc1c(F)c(F)c(COC(=O)[C@@H]2[C@@H](C=C(Cl)Cl)C2(C)C)c(F)c1F
inactive: [1] 1.07 | [2] 0.953 | [3] 1.03 | [4] 1.01 | [5] 1.29 | [6] 1.03 | [7] 0.969 | [8] 1.03 | [9] 0.994 | [10] 1 | [11] 0.981 | [12] 1.03 | [13] 1.02 | [14] 1.09 | [15] 1.09 | [16] 1.03 | [17] 1.04 | [18] 1.03 | [19] 1 | [20] 1.01

CCNS(=O)(=O)C(F)(F)C(F)(F)C(F)(F)C(F)(F)C(F)(F)C(F)(F)C(F)(F)C(F)(F)F
inactive: [1] 0.945 | [2] 0.986 | [3] 0.906 | [4] 1.02 | [5] 0.896 | [6] 0.993 | [7] 0.966 | [8] 0.905 | [9] 1.04 | [10] 1.13 | [11] 0.995 | [12] 0.987 | [13] 0.99 | [14] 0.975 | [15] 0.968 | [16] 1.05 | [17] 0.891 | [18] 0.978 | [19] 1.01 | [20] 0.947

CON(C)C(=O)Nc1ccc(Br)c(Cl)c1
inactive: [1] 0.863 | [2] 1.04 | [3] 0.978 | [4] 1.08 | [5] 0.958 | [6] 0.998 | [7] 0.944 | [8] 0.946 | [9] 0.996 | [10] 1 | [11] 1.03 | [12] 0.958 | [13] 1.04 | [14] 0.867 | [15] 0.886 | [16] 1.13 | [17] 0.989 | [18] 0.998 | [19] 1.01 | [20] 0.967

COc1cc(OC)nc(NC(=O)NS(=O)(=O)c2ncccc2C(F)(F)F)n1
inactive: [1] 0.985 | [2] 1.02 | [3] 0.977 | [4] 0.991 | [5] 0.908 | [6] 1.02 | [7] 1.02 | [8] 1 | [9] 1.02 | [10] 0.972 | [11] 1.02 | [12] 0.985 | [13] 0.998 | [14] 1.09 | [15] 1.04 | [16] 1.02 | [17] 0.986 | [18] 1.09 | [19] 1.05 | [20] 1.04
